From PubChem BioAssay (NCI)
About 83,000 compounds went through this panel and 20% of them were active in at least one assay; those are over-represented in the sample as a whole.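 Values shown are percent growth following 48 h exposure of cells in 96-well plates to a single concentration of compound; below 10 was considered active.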 A number with no mark means an inactive call. Active and inactive are the calls of the source.

Experiments:
Test in all cases: NCI-60 one-dose screen, 48 h (100 = growth as untreated, 0 = no growth, -100 = all killed)
Conditions in all cases: 10 µM unless noted
SR leukemia = test system: SR leukemia
RPMI-8226 leukemia = test system: RPMI-8226 leukemia
OVCAR-8 ovarian = test system: OVCAR-8 ovarian
OVCAR-5 ovarian = test system: OVCAR-5 ovarian
OVCAR-4 ovarian = test system: OVCAR-4 ovarian
SK-OV-3 ovarian = test system: SK-OV-3 ovarian
IGROV1 ovarian = test system: IGROV1 ovarian
OVCAR-3 ovarian = test system: OVCAR-3 ovarian
HS 578T breast = test system: HS 578T breast
NCI/ADR-RES ovarian = test system: NCI/ADR-RES ovarian
T-47D breast = test system: T-47D breast
BT-549 breast = test system: BT-549 breast
MDA-MB-435 melanoma = test system: MDA-MB-435 melanoma
SW-620 colon = test system: SW-620 colon
MCF7 breast = test system: MCF7 breast
HCT-116 colon = test system: HCT-116 colon
HCC-2998 colon = test system: HCC-2998 colon
KM12 colon = test system: KM12 colon

Row | Compound | growth (SR leukemia) | growth (RPMI-8226 leukemia) | growth (OVCAR-8 ovarian) | growth (OVCAR-5 ovarian) [%] | growth (OVCAR-4 ovarian) | growth (SK-OV-3 ovarian) | growth (IGROV1 ovarian) | growth (OVCAR-3 ovarian) | growth (HS 578T breast) | growth (NCI/ADR-RES ovarian) | growth (T-47D breast) | growth (BT-549 breast) | growth (MDA-MB-435 melanoma) | growth (SW-620 colon) | growth (MCF7 breast) | growth (HCT-116 colon) | growth (HCC-2998 colon) | growth (KM12 colon)
1 | O=C(COc1cccc(/C=C2\COc3ccccc3C2=O)c1)Nc1nccs1 | -73.8% (active) | -67% (active) | 20.3% | 81.8 | 97.2% | 99.8% | 5.16% (active) | 73.8% | -6.5% (active) | 45.6% | 54.7% | -79.6% (active) | 53.5% | -40.7% (active) | -12.5% (active) | -100% (active) | -85.6% (active) | -44.6% (active)
2 | N#Cc1nnn(-c2ccc(S(N)(=O)=O)cc2)c1NC(=O)CCl | 96.1% | 91.4% | 101% | 96.6 | 103% | 96.6% | 104% | 106% | 0.129% (active) | 102% | 95.2% | 97.1% | 99.6% | 102% | 90.9% | 94.6% | 106% | 94.9%
3 | O=c1cc(/C(=C2/C=CC=N2)c2ccc[nH]2)c2cc(Cl)ccc2o1 | 23.7% | 51% | -4.06% (active) | 93.1 | 77% | 34.8% | 31.5% | -20.3% (active) | 22.2% | 5.06% (active) | 32% | 52.1% | 9.82% (active) | 34.8% | 70.9% | 44.2% | 89.7% | 38.9%
4 | Cc1ccc(NC(=O)C2CCC(CN3CCN(C)CC3)CC2)cc1Nc1nccc(-c2cccnc2)n1 (stereo not drawn) | 90.9% | 96.6% | 111% | 92 | 108% | 110% | 110% | 103% | 85.1% | 97.5% | 86.2% | 103% | 93.5% | 98.4% | 83.8% | 101% | 106% | 97.3%
5 | CN1CCN(c2nc(NCCCNc3ccnc4cc(Cl)ccc34)c3ccccc3n2)CC1 | -25.3% (active) | 8.13% (active) | 38.8% | 84.8 | 59.8% | 66.6% | 70.7% | 75.8% | 79.5% | 96.3% | 40.7% | 74.5% | -22.4% (active) | 15.7% | 29.9% | 37.3% | 37.2% | 41.9%
6 | Cc1ccc(C2=NN3C(C2)c2cc(Br)ccc2OC32CCN(Cc3ccccc3)CC2)o1 (stereo not drawn) | 90.2% | 80.8% | 98.8% | 109 | 94.3% | 93.7% | 82.1% | 96.6% | 92% | 94% | 86.6% | 92.4% | 94% | 97.2% | 77.3% | 99.6% | 97.9% | 95.4%
7 | CC(=O)Nc1ccc(S(=O)(=O)Nc2cccc(-c3nc(-c4ccc(NC(=O)c5cccnc5)cc4Cl)no3)c2)cc1 | 19% | 43.8% | 38.8% | 84.7 | 53% | 20.9% | 54.7% | 20.7% | 24.5% | 94.7% | 14% | 33.3% | 6.69% (active) | 29.5% | 17.1% | 30.4% | 69.1% | 28.7%
8 | CN(C)c1ccc(NC(=O)c2ccc(/C=C/C(=O)c3ncc[nH]3)cc2)cc1 | 5.75% (active) | -4.78% (active) | 26.6% | 95.4 | 75.7% | 64.2% | 69.8% | 25.7% | 88.1% | 64% | 46.6% | 63.1% | 51.7% | 21.1% | 12.1% | 46.4% | 87.9% | 10.2%
9 | CCOc1cc2ncc(C#N)c(Nc3ccc(OCc4cccc(F)c4)c(Cl)c3)c2cc1NC(=O)CCCCC1CCSS1 (stereo not drawn) | 92.4% | 78.6% | 91% | 111 | 99.6% | 83.7% | 82.2% | 102% | 91.3% | 101% | 64.4% | 98.5% | 99% | 99.4% | 58.8% | 75.6% | 105% | 82.8%
10 | COc1ccc(C(=O)/C=C/c2cccnc2Nc2cc(OC)c(OC)c(OC)c2)cc1 | -0.688% (active) | -21.2% (active) | -0.898% (active) | 37.7 | 39.8% | 24.7% | 72% | 11.5% | 36.7% | 4.44% (active) | 44.1% | 36.3% | 2.91% (active) | -42.5% (active) | 12.9% | 13.7% | 22.9% | 14%
11 | CC1=C/C(=C(\c2ccc(N(C)C)cc2)c2ccc([N+](C)(C)C)cc2)C=CC1=[N+](C)C | 60.8% | 2.54% (active) | 36.2% | 115 | 89.3% | 94% | 94.4% | 86.6% | 55% | 100% | 52.2% | 96.1% | 78.4% | 66.5% | 59.9% | 36.1% | 77.3% | 61.4%
12 | O=C(Oc1cccnc1)c1ccsc1Nc1ccnc(C(F)(F)F)c1 | 17.6% | 27.6% | 84% | 102 | 60.2% | 88.2% | 35.9% | 100% | 109% | 60.4% | 72.7% | 45% | 82.6% | 21% | 58.2% | 9.98% (active) | 114% | 41%
13 | CNC(=O)c1cc(Oc2ccc(NC(=O)Nc3ccc(Cl)c(OC(F)(F)F)c3)c(F)c2)ccn1 | 30% | 13.6% | 30.3% | 56.7 | 5.4% (active) | 64.9% | 46.4% | 39.8% | 51.9% | 31.6% | -2.82% (active) | 60.4% | 19.4% | 43.1% | 17.1% | 14% | 39% | 13.3%
14 | COc1ccc(-c2cc(-c3ccc(Nc4ccnc5cc(Cl)ccc45)cc3)nc(N3CCOCC3)n2)cc1 | -18% (active) | -1.81% (active) | 15.3% | 135 | -52.1% (active) | 101% | 103% | 2.68% (active) | -11.4% (active) | 20.8% | -23% (active) | 45.8% | 10.1% | 8.98% (active) | 22.7% | 52.8% | 98.8% | 44.9%
15 | O=c1cc(CSc2nnc(SCc3cc(=O)oc4c3ccc3ccccc34)o2)c2ccc3ccccc3c2o1 | 91.7% | 99.8% | 94.1% | 99.7 | 111% | 98.8% | 94.9% | 105% | 94.2% | 94.4% | 78.6% | 107% | 112% | 98.1% | 93.7% | 104% | 101% | 98.2%
16 | Clc1ccc2c(NCCNc3nc(N4CCCCC4)nc4ccccc34)ccnc2c1 | -29.5% (active) | -41.6% (active) | -30.5% (active) | 25.4 | 34.2% | -2.73% (active) | 30.4% | -64.7% (active) | 37.9% | 25.4% | -29.7% (active) | 53.7% | -66.4% (active) | -36.6% (active) | 14.5% | -25.4% (active) | 10.6% | 7.18% (active)
